Experimental findings from article PMC7862700, “An all-to-all approach to the identification of sequence-specific readers for epigenetic DNA modifications on cytosine” are described below.

Holding throughout (test): DAPPL (digital affinity profiling via proximity ligation, sequencing); 10 mM Tris-HCl pH 7.5, 50 mM NaCl, 1 mM DTT, 4% glycerol, room temperature, 30 min; GST-TFs on glutathione beads, 16-mer random dsDNA library, 0.1% formaldehyde crosslink after washing; high values mean tight binding
The target in one assay is T1, FLI1 (Homo sapiens, UniProt Q01543 1-452).
T1 sequence: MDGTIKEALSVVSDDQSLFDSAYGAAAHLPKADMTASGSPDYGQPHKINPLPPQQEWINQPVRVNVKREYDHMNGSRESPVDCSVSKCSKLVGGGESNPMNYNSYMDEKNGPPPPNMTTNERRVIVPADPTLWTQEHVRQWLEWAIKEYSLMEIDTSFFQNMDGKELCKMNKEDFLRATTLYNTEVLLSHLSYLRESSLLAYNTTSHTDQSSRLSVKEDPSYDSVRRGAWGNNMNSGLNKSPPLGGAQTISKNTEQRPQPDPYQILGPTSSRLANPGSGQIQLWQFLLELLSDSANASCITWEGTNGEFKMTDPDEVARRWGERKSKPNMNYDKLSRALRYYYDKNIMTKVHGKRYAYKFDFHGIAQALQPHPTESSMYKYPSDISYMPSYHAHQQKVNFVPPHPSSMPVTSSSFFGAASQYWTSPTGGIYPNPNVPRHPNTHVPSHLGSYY
The following applies: protein: recombinant; tags: N-terminal GST; dsDNA, one strand shown. An outline of the steps: (§1)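 After expression in yeast as GST fusions, human transcription factors were bound to glutathione beads, DNA-barcoded and mixed with a tag-only sample. The pools were incubated with 200 nmole of a 16-mer random double-stranded DNA library in Tris/NaCl/DTT/glycerol buffer (30 min, room temperature), washed and crosslinked with 0.1% formaldehyde. Proximity ligation with BsaI/T4 ligase ran for 1 h at 37 °C, before PCR amplification and sequencing on an Illumina NextSeq500. Binding signal is a hexamer's read frequency for a factor divided by its frequency for the tag-only sample.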

Another assay concerns the target T2, ELK1 (Homo sapiens, UniProt P19419 1-428).
T2 sequence: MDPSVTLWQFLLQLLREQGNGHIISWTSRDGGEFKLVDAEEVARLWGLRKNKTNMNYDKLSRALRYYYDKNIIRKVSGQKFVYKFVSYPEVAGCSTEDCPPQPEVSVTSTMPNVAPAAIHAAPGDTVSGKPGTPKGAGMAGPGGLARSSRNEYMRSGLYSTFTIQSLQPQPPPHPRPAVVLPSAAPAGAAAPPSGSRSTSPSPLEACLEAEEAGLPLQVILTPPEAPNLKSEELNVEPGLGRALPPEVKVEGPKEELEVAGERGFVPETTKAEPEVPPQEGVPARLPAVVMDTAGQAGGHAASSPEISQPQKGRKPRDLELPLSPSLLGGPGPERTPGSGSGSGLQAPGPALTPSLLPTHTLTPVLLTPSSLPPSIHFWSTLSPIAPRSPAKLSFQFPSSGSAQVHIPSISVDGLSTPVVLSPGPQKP
As to conditions: protein: recombinant; tags: N-terminal GST; dsDNA, one strand shown. In a few lines:
as §1

The next assay deals with T3, GABPA (Homo sapiens, UniProt Q06546 1-454).
T3 sequence: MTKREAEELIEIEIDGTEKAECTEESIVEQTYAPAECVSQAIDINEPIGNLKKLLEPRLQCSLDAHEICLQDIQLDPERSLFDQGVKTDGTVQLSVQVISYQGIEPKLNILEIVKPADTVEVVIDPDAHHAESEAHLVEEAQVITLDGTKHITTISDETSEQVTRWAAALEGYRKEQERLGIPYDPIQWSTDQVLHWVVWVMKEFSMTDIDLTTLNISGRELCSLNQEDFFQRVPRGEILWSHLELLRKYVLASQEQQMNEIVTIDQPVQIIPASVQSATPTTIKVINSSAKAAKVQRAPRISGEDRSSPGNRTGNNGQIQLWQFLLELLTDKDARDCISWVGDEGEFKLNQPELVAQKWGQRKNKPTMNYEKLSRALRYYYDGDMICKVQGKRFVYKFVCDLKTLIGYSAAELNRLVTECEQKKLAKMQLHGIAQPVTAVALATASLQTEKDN
As to conditions: protein: recombinant; tags: N-terminal GST; dsDNA, one strand shown. In a few lines: as §1

Another assay deals with T4, ERG (Homo sapiens, UniProt P11308 1-479).
T4 sequence: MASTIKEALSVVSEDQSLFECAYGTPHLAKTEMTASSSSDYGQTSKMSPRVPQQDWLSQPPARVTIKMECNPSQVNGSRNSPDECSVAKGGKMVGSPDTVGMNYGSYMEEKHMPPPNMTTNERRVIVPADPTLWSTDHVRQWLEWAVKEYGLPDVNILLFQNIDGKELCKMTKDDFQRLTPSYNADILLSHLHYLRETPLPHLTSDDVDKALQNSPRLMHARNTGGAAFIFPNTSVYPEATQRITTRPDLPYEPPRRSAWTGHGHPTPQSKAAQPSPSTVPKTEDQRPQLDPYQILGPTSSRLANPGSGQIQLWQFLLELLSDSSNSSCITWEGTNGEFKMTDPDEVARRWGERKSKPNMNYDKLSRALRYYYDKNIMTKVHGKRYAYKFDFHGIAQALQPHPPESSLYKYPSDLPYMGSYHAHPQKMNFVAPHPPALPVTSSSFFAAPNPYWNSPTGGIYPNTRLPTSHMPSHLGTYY
As to conditions: protein: recombinant; tags: N-terminal GST; dsDNA, one strand shown. In a few lines: as §1

The target in the next assay is ELF1 (Homo sapiens, UniProt P32519 1-619). The following applies: protein: recombinant; tags: N-terminal GST; dsDNA, one strand shown. In a few lines:
as §1

Another assay deals with T5, EHF (Homo sapiens, UniProt Q9NZC4 1-300).
T5 sequence: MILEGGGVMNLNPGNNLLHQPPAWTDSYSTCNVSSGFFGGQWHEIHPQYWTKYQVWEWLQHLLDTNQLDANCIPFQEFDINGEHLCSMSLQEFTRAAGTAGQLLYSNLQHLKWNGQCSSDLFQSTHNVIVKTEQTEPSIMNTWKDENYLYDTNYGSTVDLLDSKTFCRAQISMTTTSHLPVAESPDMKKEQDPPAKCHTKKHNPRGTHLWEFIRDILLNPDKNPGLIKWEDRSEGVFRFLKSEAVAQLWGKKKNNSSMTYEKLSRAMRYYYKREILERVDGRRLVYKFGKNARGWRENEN
As to conditions: protein: recombinant; tags: N-terminal GST; dsDNA, one strand shown. An outline of the steps:
as §1

Another assay has as its target SPI1 (Homo sapiens, UniProt P17947 1-270). As to conditions: protein: recombinant; tags: N-terminal GST; dsDNA, one strand shown. An outline of the steps:
as §1

Another assay deals with SPIB (Homo sapiens, UniProt Q01892 1-262). As to conditions: protein: recombinant; tags: N-terminal GST; dsDNA, one strand shown. An outline of the steps: as §1
Chain of SPIB (Q01892 whole entry): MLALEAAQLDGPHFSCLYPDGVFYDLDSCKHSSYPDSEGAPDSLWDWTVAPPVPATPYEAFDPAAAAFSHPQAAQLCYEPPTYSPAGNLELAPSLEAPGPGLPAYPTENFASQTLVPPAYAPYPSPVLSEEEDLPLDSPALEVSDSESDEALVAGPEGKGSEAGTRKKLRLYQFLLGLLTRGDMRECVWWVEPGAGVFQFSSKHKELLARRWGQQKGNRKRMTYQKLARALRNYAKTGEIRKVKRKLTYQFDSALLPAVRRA
Another assay concerns the target T6, ELK3 (Homo sapiens, UniProt P41970 1-407).
T6 sequence: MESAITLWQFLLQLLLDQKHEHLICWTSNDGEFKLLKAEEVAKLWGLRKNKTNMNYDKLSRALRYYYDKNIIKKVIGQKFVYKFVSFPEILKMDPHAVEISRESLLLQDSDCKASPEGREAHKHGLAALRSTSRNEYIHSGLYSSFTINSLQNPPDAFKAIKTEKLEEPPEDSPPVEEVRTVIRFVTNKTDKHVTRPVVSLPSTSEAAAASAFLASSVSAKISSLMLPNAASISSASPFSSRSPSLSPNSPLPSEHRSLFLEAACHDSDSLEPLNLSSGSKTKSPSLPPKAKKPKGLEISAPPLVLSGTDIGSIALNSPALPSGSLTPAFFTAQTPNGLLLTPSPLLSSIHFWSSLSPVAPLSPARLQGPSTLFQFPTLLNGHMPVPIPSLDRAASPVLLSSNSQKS
The following applies: protein: recombinant; tags: N-terminal GST; dsDNA, one strand shown. In a few lines:
as §1

The next assay addresses T7, FEV (Homo sapiens, UniProt Q99581 1-238).
T7 sequence: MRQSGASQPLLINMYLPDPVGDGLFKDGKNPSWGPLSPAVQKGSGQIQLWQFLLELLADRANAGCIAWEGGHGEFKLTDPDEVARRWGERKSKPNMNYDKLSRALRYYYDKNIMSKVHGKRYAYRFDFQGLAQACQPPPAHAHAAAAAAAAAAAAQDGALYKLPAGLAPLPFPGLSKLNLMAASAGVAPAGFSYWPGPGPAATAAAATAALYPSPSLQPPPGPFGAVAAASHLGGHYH
As to conditions: protein: recombinant; tags: N-terminal GST; dsDNA, one strand shown. An outline of the steps:
as §1

Another assay deals with ETV5 (Homo sapiens, UniProt P41161 1-510). As to conditions: protein: recombinant; tags: N-terminal GST; dsDNA, one strand shown. An outline of the steps:
as §1

A further assay has as its target HSF1 (Homo sapiens, UniProt Q00613 1-529). As to conditions: protein: recombinant; tags: N-terminal GST; chain copies: 3; dsDNA, one strand shown. An outline of the steps:
as §1

The target of a further assay is T8, SPIC (Homo sapiens, UniProt Q8N5J4 1-248).
T8 sequence: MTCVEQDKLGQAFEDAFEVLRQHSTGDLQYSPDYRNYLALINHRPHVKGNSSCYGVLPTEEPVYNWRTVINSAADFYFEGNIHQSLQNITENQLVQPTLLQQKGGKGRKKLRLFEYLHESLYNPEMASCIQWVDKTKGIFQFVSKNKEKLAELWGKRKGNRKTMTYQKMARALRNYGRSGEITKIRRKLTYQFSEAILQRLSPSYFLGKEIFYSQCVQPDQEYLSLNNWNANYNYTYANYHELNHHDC
The following applies: protein: recombinant; tags: N-terminal GST; dsDNA, one strand shown. An outline of the steps: as §1

In the next assay the target is ELF4 (Homo sapiens, UniProt Q99607 1-663). The following applies: protein: recombinant; tags: N-terminal GST; dsDNA, one strand shown. In a few lines: as §1
Chain of ELF4 (Q99607 whole entry): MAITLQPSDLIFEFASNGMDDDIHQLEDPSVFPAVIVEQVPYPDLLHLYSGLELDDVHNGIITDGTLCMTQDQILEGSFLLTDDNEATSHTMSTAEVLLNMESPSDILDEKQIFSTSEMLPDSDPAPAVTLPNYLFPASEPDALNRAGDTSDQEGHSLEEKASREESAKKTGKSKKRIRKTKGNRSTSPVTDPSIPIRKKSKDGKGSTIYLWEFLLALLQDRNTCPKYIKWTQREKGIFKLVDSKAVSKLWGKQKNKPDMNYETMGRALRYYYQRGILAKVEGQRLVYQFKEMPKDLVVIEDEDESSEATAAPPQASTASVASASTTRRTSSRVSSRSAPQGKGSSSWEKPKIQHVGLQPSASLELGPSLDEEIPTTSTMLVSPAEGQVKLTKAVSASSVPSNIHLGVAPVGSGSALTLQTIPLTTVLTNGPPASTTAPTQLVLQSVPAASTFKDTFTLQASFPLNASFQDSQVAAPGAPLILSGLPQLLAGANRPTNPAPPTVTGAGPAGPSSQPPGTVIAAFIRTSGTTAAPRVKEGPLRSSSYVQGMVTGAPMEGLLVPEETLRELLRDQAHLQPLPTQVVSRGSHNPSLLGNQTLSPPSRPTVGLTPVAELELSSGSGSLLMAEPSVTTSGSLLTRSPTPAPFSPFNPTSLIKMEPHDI
A further assay has as its target T9, ELK4 (Homo sapiens, UniProt P28324-2 1-405).
T9 sequence: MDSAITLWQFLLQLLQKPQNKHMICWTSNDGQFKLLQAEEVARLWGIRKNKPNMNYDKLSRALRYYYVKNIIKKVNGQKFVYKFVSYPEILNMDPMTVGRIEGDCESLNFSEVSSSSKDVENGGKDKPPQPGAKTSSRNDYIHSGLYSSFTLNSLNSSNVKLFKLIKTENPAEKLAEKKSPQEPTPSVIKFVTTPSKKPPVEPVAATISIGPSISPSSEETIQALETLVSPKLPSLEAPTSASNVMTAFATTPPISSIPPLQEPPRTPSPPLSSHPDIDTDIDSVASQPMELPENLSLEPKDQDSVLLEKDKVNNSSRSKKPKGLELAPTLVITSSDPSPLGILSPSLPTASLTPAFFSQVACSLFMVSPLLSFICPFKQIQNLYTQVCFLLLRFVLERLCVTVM
The following applies: protein: recombinant; tags: N-terminal GST; dsDNA, one strand shown. In a few lines:
as §1

Another assay concerns the target T10, ETV2 (Homo sapiens, UniProt O00321 1-342).
T10 sequence: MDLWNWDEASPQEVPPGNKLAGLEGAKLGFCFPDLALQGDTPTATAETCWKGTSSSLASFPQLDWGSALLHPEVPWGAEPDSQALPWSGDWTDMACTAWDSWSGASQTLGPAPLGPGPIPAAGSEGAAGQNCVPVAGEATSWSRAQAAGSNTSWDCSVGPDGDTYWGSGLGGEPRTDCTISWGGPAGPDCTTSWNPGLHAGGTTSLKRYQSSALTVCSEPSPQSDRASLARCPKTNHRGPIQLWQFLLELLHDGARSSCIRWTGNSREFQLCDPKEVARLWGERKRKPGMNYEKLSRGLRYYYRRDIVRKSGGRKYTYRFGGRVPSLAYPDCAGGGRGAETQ
The following applies: protein: recombinant; tags: N-terminal GST; dsDNA, one strand shown. In a few lines: as §1

In another assay the target is T11, ELF3 (Homo sapiens, UniProt P78545 1-371).
T11 sequence: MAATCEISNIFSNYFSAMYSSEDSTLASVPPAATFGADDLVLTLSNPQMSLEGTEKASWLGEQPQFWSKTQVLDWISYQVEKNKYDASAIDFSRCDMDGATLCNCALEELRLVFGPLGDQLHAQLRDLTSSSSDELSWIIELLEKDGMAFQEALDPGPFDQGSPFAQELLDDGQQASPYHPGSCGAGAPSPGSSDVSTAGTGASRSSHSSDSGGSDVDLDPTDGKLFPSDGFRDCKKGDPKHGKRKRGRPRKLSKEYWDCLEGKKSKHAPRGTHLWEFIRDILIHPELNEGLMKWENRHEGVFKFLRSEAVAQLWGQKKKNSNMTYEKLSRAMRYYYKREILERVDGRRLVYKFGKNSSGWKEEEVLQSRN
The following applies: protein: recombinant; tags: N-terminal GST; dsDNA, one strand shown. An outline of the steps:
as §1

The next assay deals with CRX (Homo sapiens, UniProt O43186 1-299). The following applies: protein: recombinant; tags: N-terminal GST; dsDNA, one strand shown. An outline of the steps:
as §1

The target in the next assay is ETV1 (Homo sapiens, UniProt P50549 1-477). The following applies: protein: recombinant; tags: N-terminal GST; dsDNA, one strand shown. In a few lines:
as §1

Chain of ETV5 (P41161 whole entry): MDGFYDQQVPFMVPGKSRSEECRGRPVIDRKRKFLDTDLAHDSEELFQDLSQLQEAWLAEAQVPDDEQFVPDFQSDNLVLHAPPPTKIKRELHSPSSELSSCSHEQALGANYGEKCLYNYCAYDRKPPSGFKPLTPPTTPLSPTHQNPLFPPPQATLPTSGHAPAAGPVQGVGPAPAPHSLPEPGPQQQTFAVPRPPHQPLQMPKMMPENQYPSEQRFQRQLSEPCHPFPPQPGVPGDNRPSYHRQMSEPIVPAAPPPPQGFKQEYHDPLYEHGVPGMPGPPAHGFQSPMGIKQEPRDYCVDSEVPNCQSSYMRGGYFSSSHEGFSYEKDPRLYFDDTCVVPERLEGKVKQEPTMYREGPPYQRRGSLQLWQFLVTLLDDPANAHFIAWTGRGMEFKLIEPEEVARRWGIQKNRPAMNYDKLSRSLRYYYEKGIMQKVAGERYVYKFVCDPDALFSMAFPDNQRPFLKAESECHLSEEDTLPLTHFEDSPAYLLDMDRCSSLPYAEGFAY
Chain of HSF1 (Q00613 whole entry): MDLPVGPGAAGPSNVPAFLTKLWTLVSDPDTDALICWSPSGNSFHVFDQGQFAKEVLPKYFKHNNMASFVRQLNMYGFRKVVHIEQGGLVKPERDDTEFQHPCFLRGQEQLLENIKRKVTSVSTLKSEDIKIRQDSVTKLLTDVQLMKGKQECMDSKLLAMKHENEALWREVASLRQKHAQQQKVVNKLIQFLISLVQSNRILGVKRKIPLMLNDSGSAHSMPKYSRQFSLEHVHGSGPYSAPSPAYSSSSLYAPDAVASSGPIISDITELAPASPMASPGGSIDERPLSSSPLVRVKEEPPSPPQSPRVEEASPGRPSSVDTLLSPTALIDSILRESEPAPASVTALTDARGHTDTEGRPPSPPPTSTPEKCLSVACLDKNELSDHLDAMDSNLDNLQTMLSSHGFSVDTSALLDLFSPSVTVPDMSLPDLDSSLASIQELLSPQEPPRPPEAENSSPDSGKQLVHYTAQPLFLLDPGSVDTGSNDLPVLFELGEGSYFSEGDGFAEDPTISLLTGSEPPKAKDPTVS
Chain of ELF1 (P32519 whole entry): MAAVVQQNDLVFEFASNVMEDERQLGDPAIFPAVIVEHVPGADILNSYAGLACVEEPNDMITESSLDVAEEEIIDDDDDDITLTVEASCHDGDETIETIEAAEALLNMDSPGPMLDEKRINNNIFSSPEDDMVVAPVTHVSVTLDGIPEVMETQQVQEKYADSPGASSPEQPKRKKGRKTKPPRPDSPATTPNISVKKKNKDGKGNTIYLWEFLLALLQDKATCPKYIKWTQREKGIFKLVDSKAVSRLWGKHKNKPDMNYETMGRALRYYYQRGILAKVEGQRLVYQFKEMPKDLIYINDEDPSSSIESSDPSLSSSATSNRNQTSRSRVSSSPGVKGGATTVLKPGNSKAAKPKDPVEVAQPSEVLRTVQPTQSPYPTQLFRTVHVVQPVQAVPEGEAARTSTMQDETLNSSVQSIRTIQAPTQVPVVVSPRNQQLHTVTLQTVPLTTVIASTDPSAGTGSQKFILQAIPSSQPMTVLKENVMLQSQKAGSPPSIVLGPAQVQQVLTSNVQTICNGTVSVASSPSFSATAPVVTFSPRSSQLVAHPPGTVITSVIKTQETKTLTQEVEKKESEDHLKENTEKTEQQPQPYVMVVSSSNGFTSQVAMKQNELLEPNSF
Chain of CRX (O43186 whole entry): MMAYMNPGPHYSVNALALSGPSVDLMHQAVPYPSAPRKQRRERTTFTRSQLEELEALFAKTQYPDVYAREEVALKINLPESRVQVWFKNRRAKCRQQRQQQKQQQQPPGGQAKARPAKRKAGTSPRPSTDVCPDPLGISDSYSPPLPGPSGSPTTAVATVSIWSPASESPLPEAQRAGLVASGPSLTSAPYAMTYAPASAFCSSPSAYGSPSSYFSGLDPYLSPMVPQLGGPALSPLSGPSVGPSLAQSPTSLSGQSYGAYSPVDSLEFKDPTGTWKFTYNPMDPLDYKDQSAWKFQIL
Chain of ETV1 (P50549 whole entry): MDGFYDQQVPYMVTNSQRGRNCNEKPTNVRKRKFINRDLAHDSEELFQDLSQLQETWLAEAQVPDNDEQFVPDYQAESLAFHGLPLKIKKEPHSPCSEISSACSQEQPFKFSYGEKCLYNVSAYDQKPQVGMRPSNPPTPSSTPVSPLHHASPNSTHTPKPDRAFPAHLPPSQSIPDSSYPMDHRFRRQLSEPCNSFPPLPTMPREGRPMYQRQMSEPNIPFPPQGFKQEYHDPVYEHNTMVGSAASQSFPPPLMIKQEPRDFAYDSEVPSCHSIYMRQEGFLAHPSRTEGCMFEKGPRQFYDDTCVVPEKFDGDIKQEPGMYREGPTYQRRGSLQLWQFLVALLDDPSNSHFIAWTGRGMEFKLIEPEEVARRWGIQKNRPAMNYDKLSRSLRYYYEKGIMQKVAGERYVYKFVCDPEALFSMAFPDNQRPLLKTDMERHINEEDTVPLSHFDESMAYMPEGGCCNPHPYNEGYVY

With TGCTCA, the binding signal with FLI1 was 1.32 fold enrichment (6-mer frequency, TF over GST control); in the assay with ELK1, 1.28 fold enrichment (6-mer frequency, TF over GST control); with GABPA, 1.34 fold enrichment (6-mer frequency, TF over GST control); with ERG, 1.41 fold enrichment (6-mer frequency, TF over GST control); in the assay with ELF1 it was 1.41 fold enrichment (6-mer frequency, TF over GST control); with EHF, 1.36 fold enrichment (6-mer frequency, TF over GST control). In addition, the binding signal with SPI1 is 1.27 fold enrichment (6-mer frequency, TF over GST control); with SPIB, 1.35 fold enrichment (6-mer frequency, TF over GST control); in the assay with ELK3, 1.19 fold enrichment (6-mer frequency, TF over GST control); with FEV it was 1.39 fold enrichment (6-mer frequency, TF over GST control); in the assay with ETV5, 1.4 fold enrichment (6-mer frequency, TF over GST control); in the assay with HSF1, 1.12 fold enrichment (6-mer frequency, TF over GST control). Further, the binding signal is 1.65 fold enrichment (6-mer frequency, TF over GST control) with SPIC; 1.28 fold enrichment (6-mer frequency, TF over GST control) with ELF4; 1.24 fold enrichment (6-mer frequency, TF over GST control) with ELK4; 1.42 fold enrichment (6-mer frequency, TF over GST control) in the assay with ETV2; 1.31 fold enrichment (6-mer frequency, TF over GST control) with ELF3; 1.28 fold enrichment (6-mer frequency, TF over GST control) in the assay with CRX. In addition, the binding signal in the assay with ETV1 is 1.34 fold enrichment (6-mer frequency, TF over GST control).
